Read-out in assay [1]: Interleukin-8 (IL8), CXCL8 (gene 3576)
Description: BSK_CASM3C_IL8: BioMAP Diversity Plus: CASM3C Assay for Interleukin-8 (IL8) Biomarker Activity (AID 2283042).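 Note: IL-8 protein level quantified by ELISA.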 The settings on record: primary human coronary artery smooth muscle cells; actives raise or lower the signal.

Read-out in assay [2]: Human Leukocyte Antigen - DR isotype (HLADR), HLA-DRA (gene 3122)
As to the kind of experiment: BSK_CASM3C_HLADR: BioMAP Diversity Plus: CASM3C Assay for Human Leukocyte Antigen - DR isotype (HLADR) Biomarker Activity (AID 2283043).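 Note: cell-surface HLA-DR protein level quantified by ELISA.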 The settings on record: primary human coronary artery smooth muscle cells; actives raise or lower the signal.

Read-out in assay [3]: Macrophage colony-stimulating factor (MCSF), CSF1 (gene 1435)
As to the kind of experiment: BSK_CASM3C_MCSF: BioMAP Diversity Plus: CASM3C Assay for Macrophage colony-stimulating factor (MCSF) Biomarker Activity (AID 2283044).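 Note: M-CSF protein amount quantified by ELISA after 24 h exposure.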 The note with it: primary human coronary artery smooth muscle cells; actives raise or lower the signal.

Read-out in assay [4]: Low-density lipoprotein receptor (LDLR), LDLR (gene 3949)
Description: BSK_CASM3C_LDLR: BioMAP Diversity Plus: CASM3C Assay for Low-density lipoprotein receptor (LDLR) Biomarker Activity (AID 2283045).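 Note: LDLR protein level on the cell surface quantified by ELISA.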 The note with it: primary human coronary artery smooth muscle cells; actives raise or lower the signal.

Read-out in assay [5]: Monocyte Chemoattractant Protein-1 (MCP1), CCL2 (gene 6347)
As to the kind of experiment: BSK_CASM3C_MCP1: BioMAP Diversity Plus: CASM3C Assay for Monocyte Chemoattractant Protein-1 (MCP1) Biomarker Activity (AID 2283046).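 Note: MCP-1 level quantified by ELISA 24 h after dosing.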 The settings on record: primary human coronary artery smooth muscle cells; actives raise or lower the signal.

The nature of assay [6]: BSK_CASM3C_Proliferation: Cell Proliferation Assessment in the BioMAP Diversity Plus: CASM3C Assay (AID 2283047).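 Note: sulforhodamine B total protein stain as relative cell number at 560 nm; sub-confluent cells exposed 48 h before staining; fitted both ways against DMSO so gain or loss of cell number.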 The note with it: primary human coronary artery smooth muscle cells.
Read-out in assay [7]: Monokine induced gamma interferon (MIG), CXCL9 (gene 4283)
Description: BSK_CASM3C_MIG: BioMAP Diversity Plus: CASM3C Assay for Monokine induced gamma interferon (MIG) Biomarker Activity (AID 2283048).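 Note: MIG protein level measured by ELISA.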 The note with it: primary human coronary artery smooth muscle cells; actives raise or lower the signal.

Read-out in assay [8]: serum amyloid A (SAA), SAA1 (gene 6288)
Description: BSK_CASM3C_SAA: BioMAP Diversity Plus: CASM3C Assay for serum amyloid A (SAA) Biomarker Activity (AID 2283049).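 Note: SAA protein level quantified by ELISA.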 The settings on record: primary human coronary artery smooth muscle cells; actives raise or lower the signal.

A short description of assay [9]: BSK_CASM3C_SRB: Viability Assessment in the BioMAP Diversity Plus: CASM3C Assay (AID 2283050).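 Note: total protein by SRB staining as cytotoxicity measure in parallel cultures.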 The note with it: primary human coronary artery smooth muscle cells.
Read-out in assay [10]: Thrombomodulin, THBD (gene 7056)
Description: BSK_CASM3C_Thrombomodulin: BioMAP Diversity Plus: CASM3C Assay for Thrombomodulin Biomarker Activity (AID 2283051).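 Note: thrombomodulin protein level measured by ELISA 24 h after dosing.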 The note with it: primary human coronary artery smooth muscle cells; actives raise or lower the signal.

Read-out in assay [11]: Tissue Factor, F3 (gene 2152)
Description: BSK_CASM3C_TissueFactor: BioMAP Diversity Plus: CASM3C Assay for Tissue Factor Biomarker Activity (AID 2283052).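 Note: cell surface tissue factor protein level read by ELISA.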 The settings on record: primary human coronary artery smooth muscle cells; actives raise or lower the signal.

Read-out in assay [12]: Interferon-gamma inducible Protein 10 (IP10), CXCL10 (gene 3627)
Description: BSK_hDFCGF_IP10: BioMAP Diversity Plus: hDFCGF Assay for Interferon-gamma inducible Protein 10 (IP10) Biomarker Activity (AID 2283053). The note with it: primary human foreskin fibroblasts; actives raise or lower the signal. An outline of the steps:
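Human foreskin fibroblast primary cells (hDFCGF system) were dosed with chemical and assayed at 24 h; IP-10 measured by ELISA. Activity fitted bidirectionally relative to DMSO negative control as baseline.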

Read-out in assay [13]: Urokinase-type plasminogen activator receptor (uPAR), PLAUR (gene 5329)
As to the kind of experiment: BSK_CASM3C_uPAR: BioMAP Diversity Plus: CASM3C Assay for Urokinase-type plasminogen activator receptor (uPAR) Biomarker Activity (AID 2283054).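 Note: cell-surface uPAR protein level quantified by ELISA.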 The settings on record: primary human coronary artery smooth muscle cells; actives raise or lower the signal.

Read-out in assay [14]: Vascular cell adhesion molecule 1 (VCAM1), VCAM1 (gene 7412)
As to the kind of experiment: BSK_CASM3C_VCAM1: BioMAP Diversity Plus: CASM3C Assay for Vascular cell adhesion molecule 1 (VCAM1) Biomarker Activity (AID 2283055).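 Note: VCAM-1 protein level quantified by ELISA on the cells.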 The note with it: primary human coronary artery smooth muscle cells; actives raise or lower the signal.

Read-out in assay [15]: Collagen III, COL3A1 (gene 1281)
As to the kind of experiment: BSK_hDFCGF_CollagenIII: BioMAP Diversity Plus: hDFCGF Assay for Collagen III Biomarker Activity (AID 2283056). The settings on record: primary human foreskin fibroblasts; actives raise or lower the signal. An outline of the steps: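 Response relative to DMSO, fitted in both directions, reflects ELISA-measured collagen III in human primary skin fibroblasts 24 h after compound addition.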

Read-out in assay [16]: Epidermal growth factor receptor (EGFR), EGFR (gene 1956)
As to the kind of experiment: BSK_hDFCGF_EGFR: BioMAP Diversity Plus: hDFCGF Assay for Epidermal growth factor receptor (EGFR) Biomarker Activity (AID 2283057). The settings on record: primary human foreskin fibroblasts; actives raise or lower the signal. An outline of the steps: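 Primary human foreskin fibroblasts were exposed to compound for 24 h, after which cell-surface EGFR was quantified by ELISA. Activity was fitted bidirectionally against the DMSO negative control as baseline.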

Read-out in assay [17]: Interleukin-8 (IL8), CXCL8 (gene 3576)
As to the kind of experiment: BSK_hDFCGF_IL8: BioMAP Diversity Plus: hDFCGF Assay for Interleukin-8 (IL8) Biomarker Activity (AID 2283058). The settings on record: primary human foreskin fibroblasts; actives raise or lower the signal. An outline of the steps:
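Fibroblast monolayers (human foreskin, hDFCGF) received test chemical for 24 h before ELISA detection of IL-8; either increases or decreases relative to DMSO count as activity.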

Assay [18] can be described thus: BSK_hDFCGF_Proliferation: Cell Proliferation Assessment in the BioMAP Diversity Plus: hDFCGF Assay (AID 2283059).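 Note: curves fitted for both rise and fall of signal versus DMSO baseline.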 The settings on record: primary human foreskin fibroblasts. In short, it runs like this: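 Steps: dose primary human dermal fibroblasts (foreskin); […] fix in 10% TCA; stain with 0.1% SRB; read 560 nm; fit gain or loss of signal against DMSO.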

Read-out in assay [19]: Macrophage colony-stimulating factor (MCSF), CSF1 (gene 1435)
As to the kind of experiment: BSK_hDFCGF_MCSF: BioMAP Diversity Plus: hDFCGF Assay for Macrophage colony-stimulating factor (MCSF) Biomarker Activity (AID 2283060). The settings on record: primary human foreskin fibroblasts; actives raise or lower the signal. In short, it runs like this: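 fibroblasts (human foreskin, primary), 24 h post-dose; M-CSF by ELISA; bidirectional fit, DMSO = baseline.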

Assay [20] in a line: BSK_hDFCGF_SRB: Viability Assessment in the BioMAP Diversity Plus: hDFCGF Assay (AID 2283061).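 Note: cells exposed to compound for 24 h before the read.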 The settings on record: primary human foreskin fibroblasts. In short, it runs like this: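 SRB-based viability read on primary human skin fibroblasts at 24 h: TCA fixation, 0.1% dye, 560 nm. Gain or loss of signal is fitted against the DMSO negative control.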

Activity calls are given as the source filed them. Rule for the calls: active = hit-call score of the fitted dose curve at least 0.9, where 1 is the maximum; inactive = score below 0.9.

Usually AC50 stands for the midpoint of the concentration-response curve, whichever way the signal moves. Take `CCCCC(CC)COP(=O)(OCC(CC)CCCC)OCC(CC)CCCC` (stereo not given): the result in assay [1], in assay [2], in [3], in assay [4], in assay [5] and in assay [6] was inactive. For the same molecule, the result in assay [7], in [8], in [9], in [11], in assay [12] and in [13] was inactive. Besides, the result in assay [14], in assay [15], in assay [16], in assay [17], in assay [19] and in [20] was inactive. Besides, the results for the AC50 in [10] and in assay [18] were 7.89 µM (active) and 7.49 µM (active), respectively.
`N[C@@H](Cc1c[nH]c2ccccc12)C(=O)O`: the outcome in assay [1], in assay [2], in [3], in assay [4], in assay [5] and in [6] was inactive. For the same molecule, the outcome in [7], in [8], in assay [9], in assay [10], in [11] and in [12] was inactive. For the same molecule, the outcome in assay [13], in assay [14], in assay [15], in assay [16], in [17] and in assay [18] was inactive. Besides, the outcome in [19] and in [20] was inactive.
Turning to `O=C(N[C@@H](c1ccccc1)[C@@H]1CCCCN1)c1cccc(C(F)(F)F)c1Cl`, the result in assay [1], in assay [2], in [3], in assay [5], in [7] and in assay [8] was inactive. Besides, the outcome in assay [10], in assay [11], in assay [13], in assay [14], in assay [15] and in [16] was inactive. The result in assay [17], in [19] and in assay [20] was inactive. The concentration at half-maximal activity (AC50) in [4] was 15.4 µM (active); in assay [6], 30.3 µM (active); in assay [9], 30.9 µM (active); in assay [12] it was 10.5 µM (active); in assay [18], 28.7 µM (active).
As for `CCCCC(CC)CO` (stereo not given), the outcome in assay [1], in assay [2], in assay [3], in assay [4], in assay [5] and in [6] was inactive. Also, the result in assay [7], in assay [8], in [9], in assay [10], in assay [11] and in [12] was inactive. Moreover, the result in [13], in assay [14], in assay [15], in assay [16], in assay [17] and in assay [18] was inactive. Moreover, the outcome in assay [19] and in assay [20] was inactive.
Consider `CCc1nc(N)nc(N)c1-c1ccc(Cl)cc1`, for which the outcome in assay [1], in assay [2], in assay [3], in assay [4], in [5] and in assay [6] was inactive. The outcome in assay [7], in assay [8], in [9], in [10], in assay [11] and in [12] was inactive. Further, the outcome in assay [13], in assay [14], in assay [15], in assay [16], in [17] and in assay [18] was inactive. Moreover, the result in assay [19] and in assay [20] was inactive.
Turning to `CCCC(=O)O`, the result in assay [1], in [2], in [3], in [4], in assay [5] and in assay [6] was inactive. In addition, the result in [7], in [8], in assay [9], in assay [10], in assay [11] and in assay [12] was inactive. Further, the outcome in assay [13], in [14], in assay [15], in [16], in assay [17] and in [18] was inactive. The result in assay [19] and in assay [20] was inactive.
For the molecule `O=C1c2c(O)cccc2Cc2cccc(O)c21`, the result in assay [1], in [2], in assay [3], in assay [4], in assay [5] and in [7] was inactive. For the same molecule, the result in assay [8], in assay [9], in assay [10], in assay [11], in assay [13] and in assay [14] was inactive. The result in assay [16], in assay [17] and in assay [18] was inactive. The AC50 in assay [6] was 9.85 µM (active); in [12], 17.1 µM (active); in assay [15], 30.7 µM (active); in [19] it was 17.1 µM (active); in [20] it was 7.76 µM (active).
